# According to the antibiotic and cytotoxicity screens of Wong et al. (2023):
# The whole screen tested about 39,000 compounds, of which about 3,300 (8.5%) were called active. Shown is part of a subset that was picked to be rich in actives.
# Tested on: HepG2
# Test: cytotoxicity call (relative viability < 0.9)
# Details: 10 µM
row,Compound,cytotoxicity call
1,Cn1c(Nc2ccc(C(F)(F)F)cc2)nc2cc(Oc3ccnc(-c4ncc(C(F)(F)F)[nH]4)c3)ccc21,active
2,C[C@@H](O)c1cccc(C(F)(F)F)c1,inactive
3,C[C@@H]1CN([C@H](C)CO)C(=O)c2cc(NS(=O)(=O)c3cccs3)ccc2O[C@@H]1CN(C)Cc1ccc(-c2ccccc2)cc1,active
4,CC(=O)N(C)C[C@@H]1Oc2cc(C#CCN(C)C)ccc2S(=O)(=O)N([C@H](C)CO)C[C@H]1C,inactive
5,CO[C@H]1/C=C\O[C@@]2(C)Oc3c(C)c(O)c4c(c3C2=O)[C@]2(C=C(NC(=O)/C(C)=C\C=C/[C@@H](C)[C@@H](O)[C@@H](C)[C@@H](O)[C@@H](C)[C@@H](OC(C)=O)[C@@H]1C)C4=O)OCC(=O)O2,inactive
6,C[C@@H]1CN([C@@H](C)CO)C(=O)c2cc(NS(=O)(=O)c3ccccc3)ccc2O[C@H]1CN(C)S(C)(=O)=O,inactive
7,NCC[C@@H]1CC[C@@H](NC(=O)C2CC2)[C@H](CO)O1,inactive
8,CN1CCN(C(=O)C[C@@H]2CC[C@@H]3[C@H](COC[C@@H](O)CN3S(=O)(=O)c3cccc(Cl)c3)O2)CC1,inactive
9,Cc1noc(C)c1NC(=O)Nc1ccc2c(c1)C(=O)N([C@H](C)CO)C[C@@H](C)[C@H](CN(C)C(=O)Nc1ccc(C(F)(F)F)cc1)OCCCC[C@H](C)O2,inactive
10,C[C@H](CO)N1C[C@H](C)[C@@H](CN(C)C(=O)Nc2ccc(C(F)(F)F)cc2)OCCCC[C@H](C)Oc2ccc(NS(=O)(=O)c3cccs3)cc2C1=O,active
11,C[C@@H]1CCCCO[C@@H](CN(C)C(=O)c2ccncc2)[C@H](C)CN([C@@H](C)CO)C(=O)c2cc(NS(=O)(=O)c3ccc(Cl)cc3)ccc2O1,inactive
12,Cc1ccc(C(C)C)c(O)c1,inactive
13,O=C(O)C[C@@H]1CC[C@H]2[C@@H](COC[C@@H](O)CN2S(=O)(=O)c2ccc(F)cc2)O1,inactive
14,CCNC(=O)C[C@@H]1C=C[C@@H](NC(=O)C2CCOCC2)[C@@H](CO)O1,inactive
15,O=C(C[C@@H]1CC[C@@H]2[C@H](COC[C@@H](O)CN2S(=O)(=O)c2cccc(Cl)c2)O1)NC1Cc2ccccc2C1,inactive
16,COCC(=O)Nc1ccc2c(c1)CC(=O)N2,inactive
17,C[C@H]1CCCCO[C@@H](CN(C)C(=O)Nc2ccc(C(F)(F)F)cc2)[C@@H](C)CN([C@@H](C)CO)C(=O)c2cc(NC(=O)c3ccncc3)ccc2O1,inactive
18,COc1ccc(CN(C)C[C@H]2Oc3c(NC(=O)c4ccc(-c5nccs5)cc4)cccc3C(=O)N([C@H](C)CO)C[C@@H]2C)cc1,inactive
19,C[C@H](CO)N1C[C@H](C)[C@@H](CN(C)C(=O)Nc2cccc3ccccc23)Oc2c(NC(=O)c3nc4ccccc4s3)cccc2C1=O,active
20,COc1ccc(S(=O)(=O)Nc2ccc3c(c2)C(=O)N([C@@H](C)CO)C[C@H](C)[C@@H](CN(C)CC2CCCCC2)OCCCC[C@H](C)O3)cc1,inactive

row,Compound,cytotoxicity call
1,COc1ccc2c3c([nH]c2c1)[C@H](CO)N(C[C@]13CCN(CC1)C(=O)Nc1cccc(c1)F)C(=O)c1ccc(cc1)F,inactive
2,C[C@@H]1CN([C@H](C)CO)C(=O)c2cccc(NC(=O)c3cnccn3)c2O[C@@H]1CN(C)C(=O)NC1CCCCC1,inactive
3,Cc1cc(O)c(C(=O)NC(C(=O)NC2C(=O)N3C(C(=O)O)=C(CSc4nnnn4C)CSC23)c2ccc(O)cc2)cn1 (stereo not given),inactive
4,CC(C)CC#Cc1ccc2c(c1)O[C@@H](CN(C)CC1CCOCC1)[C@@H](C)CN([C@H](C)CO)S2(=O)=O,inactive
5,C[C@@H]1CCCCO[C@@H](CN(C)Cc2ccc(Cl)c(Cl)c2)[C@H](C)CN([C@@H](C)CO)C(=O)c2cc(NC(=O)CCC(F)(F)F)ccc2O1,inactive
6,C[C@@H]1CN([C@H](C)CO)C(=O)Cc2cc(NC(=O)C3CCCCC3)ccc2O[C@H]1CN(C)Cc1ccc(-c2ccccc2)cc1,inactive
7,O=C(C[C@H]1CC[C@H]2[C@@H](COC[C@@H](O)CN2S(=O)(=O)c2ccccc2)O1)NCc1ccc2c(c1)OCO2,inactive
8,C[C@H](CO)N1C[C@H](C)[C@H](CN(C)S(=O)(=O)c2ccc(F)cc2)Oc2ccc(NC(=O)Cn3cnnn3)cc2C1=O,inactive
9,CC1C=CC=CC=CC=CC=CC=CC=CC(OC2OC(C)C(O)C(N)C2O)CC2OC(O)(CC(O)CC(O)C(O)CCC(O)CC(O)CC(=O)OC(C)C(C)C1O)CC(O)C2C(=O)O (stereo not given),inactive
10,C[C@H](CO)N1C[C@H](C)[C@@H](CN(C)C(=O)Nc2ccc(C(F)(F)F)cc2)Oc2ccc(NC(=O)Cc3cn(C)c4ccccc34)cc2C1=O,inactive
11,O=C1CSC(=Nc2nccs2)N1,inactive
12,Cc1ccc(S(=O)(=O)Nc2cccc3c2O[C@@H](CN(C)Cc2ccc(-c4ccccc4)cc2)[C@@H](C)CN([C@@H](C)CO)C3=O)cc1,inactive
13,C=CCNC(=O)[C@@H]1[C@H]2C(=O)O[C@H](c3ccccc3)[C@H](c3ccccc3)N2[C@H](c2ccccc2OCCO)[C@@]12C(=O)Nc1ccc(C#CC3=CCCCC3)cc12,inactive
14,C=C1C(=O)OC2CC3(C)CCCC(C)C3=CC12 (stereo not given),active
15,C[C@@H]1CC[C@@]2(OC1)O[C@H]1C[C@H]3[C@H]4C[C@@H](O)[C@H]5C[C@@H](O[C@@H]6O[C@H](CO)[C@H](O[C@@H]7O[C@H](CO)[C@@H](O)[C@H](O[C@@H]8OC[C@@H](O)[C@H](O)[C@H]8O)[C@H]7O[C@@H]7O[C@H](CO)[C@@H](O[C@@H]8O[C@H](CO)[C@@H](O)[C@H](O)[C@H]8O)[C@H](O)[C@H]7O)[C@H](O)[C@H]6O)CC[C@]5(C)[C@@H]4CC[C@]3(C)[C@H]1[C@@H]2C,active
16,C[C@@H]1CN([C@@H](C)CO)C(=O)c2cc(NS(=O)(=O)c3ccc(Cl)cc3)ccc2O[C@@H](C)CCCCO[C@@H]1CN(C)CC1CCCCC1,inactive
17,C[C@@H]1CCCCO[C@@H](CN(C)C(=O)CCCN(C)C)[C@H](C)CN([C@@H](C)CO)C(=O)c2cc(N(C)C)ccc2O1,inactive
18,CC(C)(C)[S@](=O)N1Cc2cc(C(=O)NCCN3CCCCC3)nc(-c3cccc(-c4ccc(C#N)cc4)c3)c2[C@@H]1CCO,inactive
19,O=c1[nH]cc(Nc2ccccc2)c(=O)[nH]1,inactive
20,C[C@@H]1CCCCO[C@@H](CN(C)C(=O)Nc2cccc3ccccc23)[C@H](C)CN([C@@H](C)CO)C(=O)c2cc(NC(=O)C3CCCCC3)ccc2O1,inactive
